Measurements published in PubChem BioAssay (Tox21).
Records with an inconclusive call do not appear. Entries that show only a call come without a potency. Calls of active or inactive are those of the source. Calls come from the whole dose curve; as a rule, active = well fitted activation curve with a large enough effect in the repeat runs; inconclusive = weak or mixed curves, or effect the other way; inactive = no such curve, though single readings can be large or run the other way.

assay: qHTS assay to identify small molecule agonists of the retinoic acid receptor (RAR) signaling pathway (AID 1159553); conditions: C3RL4 RARE luciferase reporter, agonist, 6 h; series mostly up to 73.3 µM
Source text: National Center for Advancing Translational Sciences [NCATS] NIH Chemical Genomics Center [NCGC] U.S. Environmental Protection Agency [EPA] National Institutes of Environmental Health Sciences [NIEHS] National Toxicology Program [NTP] Assay overview: All-trans Retinoic acid (atRA) is the potent natural metabolite of retinol and plays an important role in normal embryonic development and maintenance of cellular phenotype in adult animals. atRA is the activating ligand for the retinoic acid receptors (RARs) which form heterodimers with retinoid X receptors (RXRs) on the retinoic acid response element (RARE). Through activation of the RAR/RXRs nuclear receptors, atRA regulates the transcription of a large number of protein-coding genes and regulatory RNAs. Intracellular levels of atRA are controlled by the retinol signaling pathway (RSP) that regulates the biosynthesis and catabolism of atRA to maintain physiological levels. Chemicals that interfere with the RSP can cause abnormal intracellular levels of atRA and therefore are potential developmental toxicants. To assess compounds for the potential adverse effect on embryonic development through interfering with retinol signaling, a cell-based RARE luciferase reporter gene assay was used. C3RL4 cell line (OARSA/CFSAN/FDA, Laurel, MD) was used to screen Tox21 10K compound library for identifying activators of the RSP.
Assay Protocol Summary: C3RL4 cells were seeded at 1,000/well in 5 uL of assay medium into white solid 1,536-well tissue culture plates (Greiner Bio-One North America Inc. Monroe, NC) using a Multidrop Combi (Thermo Scientific, Waltham, MA) dispenser. After incubation at 37 C and 5% CO2 for an overnight, 23 nL of compounds dissolved in DMSO, positive control or DMSO only were transferred by a Pintool station (Kalypsys, San Diego, CA). After 6 hr incubation at 37 C and 5% CO2, 5 uL of Amplite Luciferase reagent (AAT Bioquest Inc. Sunnyvale, CA) was added to each assay plate using a Flying Reagent Dispenser (FRD) (Aurora Discovery, San Diego, CA). Luminescence was quantified on a ViewLux plate reader (PerkinElmer, Waltham, MA) after 30 min incubation at room temperature.

Row | SMILES | Potency
1 | COc1ccc([N+](=O)[O-])cc1N | inactive
2 | CCOC(=O)n1ccn(C)c1=S | inactive
3 | CN(C)CCOC(=O)COc1ccc(Cl)cc1 | inactive
4 | O=C1C(c2[nH]c3ccccc3c2O)=Nc2ccccc21 | inactive
5 | Cc1ccc2ncccc2c1 | inactive
6 | CCCCCCCO | inactive
7 | O=C(O)CCCCCCCCC(=O)O | inactive
8 | CCCCCCCCCCCCCCCC(=O)OC(C)C | inactive
9 | C=C(C)C(=O)OCC(C)C | inactive
10 | O=C(OCC1CCC2OC2C1)C1CCC2OC2C1 (stereo not given) | inactive
11 | C=Cc1ccc(C)cc1 | inactive
12 | Brc1ccc(Br)c(Br)c1 | inactive
13 | CC1(C)S[C@@H]2[C@H](NC(=O)COc3ccccc3)C(=O)N2[C@H]1C(=O)O | inactive
14 | N[C@H](Cc1c[nH]c2ccccc12)C(=O)O | inactive
15 | CCNc1cccc(C)c1 | inactive
16 | O=C(O)c1ccccc1C(=O)O | inactive
17 | O=C(O)c1cc2ccccc2cc1O | inactive
18 | CC(CCl)OP(=O)(OC(C)CCl)OC(C)CCl (stereo not given) | inactive
19 | CC(C)CCCCCCCOC(=O)CCCCC(=O)OCCCCCCCC(C)C | inactive
20 | CC(=O)OCc1ccccc1 | inactive

Row | SMILES | Potency
21 | O=C(O)Cn1c(=O)n(Cc2ccc(Br)cc2F)c(=O)c2ccc(Cl)cc21 | inactive
22 | C[C@]12CC[C@@H]3c4ccc(O)cc4CC[C@H]3[C@@H]1C[C@@H](O)[C@@H]2O | inactive
23 | Clc1ccccn1 | inactive
24 | CC(O)CC(C)(C)O (stereo not given) | inactive
25 | CCCCC(C=O)CC (stereo not given) | inactive
26 | COc1ccc(CCC(C)=O)cc1 | inactive
27 | CCOCC(=O)O | inactive
28 | O=c1[nH]cnc2[nH]ncc12 | inactive
29 | CCNc1ccccc1 | inactive
30 | COC(=O)CCCC(=O)OC | inactive
31 | CC(=O)OC1CC(C)OC(C)O1 (stereo not given) | inactive
32 | NC(=S)NNC(N)=S | inactive
33 | CC(C)=CCl | inactive
34 | C=CC(C)CCCC(C)(C)O (stereo not given) | inactive
35 | NCCN1CCNCC1 | inactive
36 | C=CC[N+](C)(C)CC=C | inactive
37 | CC1(C)CC(N)CC(C)(CN)C1 (stereo not given) | inactive
38 | COc1ccc(C)cc1N | inactive
39 | CC(=O)CCC=C(C)C | inactive
40 | CC(=O)OCc1ccco1 | inactive
